CHO-K1 Ca antag – counter-screen for M1 antagonists: effect in parental CHO-K1 cells. ATP-induced calcium, Fluo-8 fluorescence. inhibition, % at 3 µM. hit rate 0.6% among 360,000;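 active means inhibition above a per-plate cutoff, the plate's mean sample inhibition plus 3 SD, cut at about 24% in these data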;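 further: 0% = DMSO plus EC80 ATP and 100% = DMSO alone without ATP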
CHO-K1 Ca ag – M1 agonist counterscreen hit in parental CHO-K1 cells; Fluo-8 calcium fluorescence; scaled to maximal ATP response, vehicle zero; activation, % at 3 µM; hit rate 0.48% among 360,000; in the data active means activation above about 15%;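 further: untransfected CHO-K1 host cells lacking M1 receptor as counterscreen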
CHRM1 agonist – activates human CHRM1 receptor | P11229 | CHO-K1 hM1, Fluo-8 calcium fluorescence, agonist mode; 0% DMSO, 100% acetylcholine EC100 | activation, % at 3 µM | hit rate 0.33% among 360,000 | AID 588814;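 active means activation above the run's mean compound activation plus 3 SD, cut at about 16% in these data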;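 further: peak over basal fluorescence ratio within a 140 s kinetic read after compound addition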
CHO-K1 Ca PAM – nonselective activator or artifact in parental CHO-K1 calcium assay; activation, % at 3 µM; AID 602247; hit rate 0.02% among 360,000; ATP EC20, Fluo-8 calcium fluorescence; 0% at ATP EC20, 100% at ATP max;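 active means activation above the run cutoff, the mean activation of all test compounds plus 3 SD, cut at about 40% in these data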;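 further: peak over basal fluorescence ratio in a 140 s read after ATP addition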
CHRM1 PAM – potentiates human M1 receptor response to acetylcholine. P11229. CHO-K1 hM1, Fluo-8 calcium fluorescence, ACh EC20; 0% = ACh EC20, 100% = maximal ACh. activation, % at 3 µM. hit rate 0.088% among 360,000. AID 588819; in the data active means activation above about 19%, passing the limit was not always enough
CHRM1 antagonist – human CHRM1 antagonism | P11229 | CHO-K1 hM1, Fluo-8 calcium fluorescence, ACh EC80 antagonist | inhibition, % at 3 µM | hit rate 1.3% among 360,000 | AID 588852;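 active means percent inhibition above its own plate's cutoff, namely the mean of that plate's compound wells plus 3 SD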;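 further: peak over basal fluorescence ratio during 140 s after agonist addition; 0% = ACh EC80 plus DMSO and 100% = DMSO alone without agonist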
An asterisk follows results filed as active. Sampled rows, rich in hits. Any-hit rate of the full collection: about 2.3%.

SMILES	CHO-K1 Ca antag	CHO-K1 Ca ag	CHRM1 agonist	CHO-K1 Ca PAM	CHRM1 PAM	CHRM1 antagonist
CCOC(=O)/C(=C/C=C1\Sc2cc(OCC)c(OCC)cc2N1CC)C(C)=O	30*	46*	70*	-15	-21	27
CCCN(CCC)C(=O)C(c1ccccc1)C1(O)CCCCC1 (centres undefined)	-7	-1	-9	10	-3	-7
CN(Cc1cn(C)nc1-c1ccc(Oc2ccccc2)cc1)Cc1cnc2ccccn12	20	9	-2	3	-13	24*
O=C(Nc1ccc(OC(=O)c2ccco2)cc1)c1ccco1	28*	0	2	-5	10	7
Cc1ccc(S(=O)(=O)NC(C(=O)N2CCN(S(=O)(=O)c3cccc(F)c3)CC2)C(C)C)cc1 (centres undefined)	-9	1	-5	4	2	-1
CCOc1cccc(-c2nc3c(s2)CCc2onc(-c4cccc([N+](=O)[O-])c4)c2-3)c1	-5	0	-5	-4	0	2
COc1cc(-c2cc(C(=O)N(C)Cc3ccccc3)c3ccccc3n2)cc(OC)c1OC	6	5	-5	-2	-11	22*
Cc1ccc2nc(C)cc(C(=O)N3CCCC(N4CCN(c5ccccc5C)CC4)C3)c2c1 (centres undefined)	4	0	-4	-2	3	-3
Cc1cc(OC(C)C(=O)NCC(O)c2ccccc2)c2c(C)cc(=O)oc2c1 (centres undefined)	-7	1	-1	-6	6	-7
CCc1noc(C)c1C(=O)N1CCCC(N2CCN(c3cccc(Cl)c3)CC2)C1 (centres undefined)	-4	1	-1	1	4	-8
Cc1nn(Cc2c(F)c(F)c(F)c(F)c2F)c(C)c1NC(=O)c1nn(C)c(C)c1Br	8	2	-2	-1	7	-9
CCCNC(=O)CC(NS(=O)(=O)c1ccc(OC)cc1)c1ccco1 (centres undefined)	0	2	-4	12	2	6
Cc1cc(Nc2ccc(Cl)cc2)nc(NCc2ccccc2)n1	12	9	1	16	7	3
O=C(COc1ccccc1)OCc1cc(-c2ccco2)on1	1	0	3	-18	17	-2
COc1ccc2c(c1)sc(N)[n+]2Cc1cc(C)cc2cccnc12	3	4	-7	9	-23	65*
CC(=O)Nc1ccc(NC(=O)C(C)Oc2ccccc2F)cc1 (centres undefined)	24*	0	-2	-5	6	5
Cc1onc(-c2ccccc2)c1C(=O)Nc1ncc([N+](=O)[O-])s1	12	16*	7	4	-13	27
Cc1cc(NC(=O)CS(=O)(=O)c2cn(Cc3ccc(F)cc3)c3ccccc23)no1	-4	10	32*	2	11	17
CCN(CC)C(=O)c1ccc2nc([C@H]3C[C@H](O)[C@@H](CO)O3)[nH]c2c1	-5	0	-2	19	11	-18
CCOC(=O)C1=C(C)S/C(=C\N(C)C)C1=O	3	0	8	8	8	-29
CC(CCc1ccccc1)NC(=O)CNc1cccc([N+](=O)[O-])c1 (centres undefined)	-10	15*	2	2	-5	0
CCOc1ccc(NC(=O)CN(C)C(=O)c2ccccc2OCCOc2ccccc2)cc1OCC	-8	3	-1	-4	4	-5
CCN1CCC[C@H]1CNCCCn1cnc2c(SC)ncnc21	-17	1	-8	27	5	-12
CCc1nnc(NC(=O)C2c3ccccc3Oc3ccccc32)s1	-20	7	1	35	-19	37*
COC(=O)c1sccc1NC(=S)N1CCN(c2cccc(C)c2C)CC1	24*	0	-7	-15	3	0
CC(OC(=O)COc1cccc2c1OC(C)(C)C2)C(=O)Nc1ccc(S(N)(=O)=O)cc1 (centres undefined)	2	2	3	-19	10	-7
CC(Oc1ccc(Br)cc1)C(=O)Nc1ccc(S(=O)(=O)N(C)C2CCN(C)CC2)cc1 (centres undefined)	57*	55*	55*	-31	-19	67*
